Compound activity deposited in PubChem BioAssay by several laboratories.
Cav32 inh: human Cav3.2 channel inhibition, primary screen | O95180 | Cav3.2-expressing cells, Fluo-4 calcium fluorescence FDSS; stronger effect = lower value | B-score at 10 µM | hit rate 4% among 100,000;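 active = single-dose well whose peak fluorescence ratio is a statistical outlier from its plate by either plate-standardised score or position-corrected B-score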
CYP2C9 act: increases human cytochrome P450 2C9 activity; hit rate 1.4% among 96,000; activation factor at 5 µM; recombinant CYP2C9, luciferin-H conversion, luminescence; stronger effect = higher value; factor 1 = untreated enzyme, 0 = blocked;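 active = activation factor of 2 or more for CYP2C9 at a 5 µM dose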;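 also: 0 = sulfaphenazole-blocked wells and 1 = vehicle-only wells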
Target sequence (P11712 whole entry, looked up): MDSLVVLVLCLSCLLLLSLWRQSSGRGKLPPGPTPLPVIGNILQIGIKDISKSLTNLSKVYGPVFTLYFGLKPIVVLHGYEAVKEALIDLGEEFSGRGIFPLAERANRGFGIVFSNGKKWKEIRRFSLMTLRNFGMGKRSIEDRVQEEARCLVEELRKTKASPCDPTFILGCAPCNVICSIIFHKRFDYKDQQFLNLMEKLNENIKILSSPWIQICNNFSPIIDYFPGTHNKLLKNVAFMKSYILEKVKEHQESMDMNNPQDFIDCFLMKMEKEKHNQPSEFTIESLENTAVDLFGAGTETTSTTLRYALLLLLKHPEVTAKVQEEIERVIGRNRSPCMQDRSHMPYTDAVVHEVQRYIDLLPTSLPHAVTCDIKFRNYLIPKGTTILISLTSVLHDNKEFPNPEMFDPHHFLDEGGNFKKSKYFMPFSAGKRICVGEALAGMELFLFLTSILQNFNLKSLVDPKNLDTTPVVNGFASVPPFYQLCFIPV
CYP2C19 act: increases human CYP2C19 enzyme activity; P33261; recombinant CYP2C19, luciferin-H EGE luminescence; stronger effect = higher value; 0 = fully inhibited enzyme, 1 = untreated enzyme; activation factor at 5 µM; 96,000 tested, under 10 active; AID 1025;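 active = activation factor of at least 2 at 5 µM in the primary screen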;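 also: 0 = wells with 2.5 mM tranylcypromine and 1 = vehicle-only wells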
CYP2C9 inh: inhibitors of human CYP2C9. P11712. CYP2C9 Supersomes, luciferin-H conversion, luminescence. inhibition, % at 5 µM. hit rate 20% among 96,000;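 active = blocking of liver enzyme CYP2C9 beyond about 50% at 5 µM, limit read from the data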
CYP2C19 inh: inhibitors of human CYP2C19. inhibition, % at 5 µM. hit rate 21% among 96,000. P33261. CYP2C19 Supersomes, luciferin-H EGE luminescence, 30 min;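 active = CYP2C19 inhibition above a set limit at 5 µM in the primary screen, cut at about 50% in these data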;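 also: plate controls were negative control wells for no effect and 2.5 mM tranylcypromine positive control for full effect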
Starred values were filed as active, the others as inactive. An excerpt weighted towards active compounds, which were near 27% of everything screened.

For CCCOc1ccccc1C1NC(=O)NC(C)=C1C(=O)OCCOC(C)C (centres undefined) the results were Cav32 inh 0.0746, CYP2C9 act 0.5, CYP2C19 act 0.4, CYP2C9 inh 52.8* and CYP2C19 inh 55.9*.
COc1ccc(CNc2oc(Cc3cccc4ccccc34)nc2C#N)cc1 was read as Cav32 inh -7.01*, CYP2C9 act 0, CYP2C19 act 0.2, CYP2C9 inh 95.7* and CYP2C19 inh 79.4*.
Screening COC(=O)c1c(NS(=O)(=O)c2ccc3ccccc3c2)sc2c1CCCC2 returned Cav32 inh -3.63, CYP2C9 act 0, CYP2C19 act 0, CYP2C9 inh 98.5* and CYP2C19 inh 99.5*.
Cn1c(NC(=O)c2cc(Br)ccc2Cl)cc(=O)n(C)c1=O was read as CYP2C9 act 0.7, CYP2C19 act 0.4, CYP2C9 inh 28.9 and CYP2C19 inh 59.4*.
COC(=O)c1cccc(NC(=O)Cn2cnc3ccccc3c2=O)c1 was read as Cav32 inh 0.179, CYP2C9 act 0, CYP2C19 act 0.3, CYP2C9 inh 98.3* and CYP2C19 inh 74.8*.
`CCCCn1cnc2cc(NCc3ccncc3)ccc21` gave Cav32 inh 0.628, CYP2C9 act 0.4, CYP2C19 act 0.4, CYP2C9 inh 62.4* and CYP2C19 inh 55.9*.
For CC(C)C1N=C2c3ccccc3N=C(SCc3cc(=O)n4cc(Cl)ccc4n3)N2C1=O (centres undefined) the results were Cav32 inh 1.77, CYP2C9 act 0.5, CYP2C19 act 0.5, CYP2C9 inh 54.6* and CYP2C19 inh 45.1.
COc1ccccc1-c1nnc(NC(=O)OCC(C)C)s1 was read as Cav32 inh 0.374, CYP2C9 act 2.4*, CYP2C19 act 0.8, CYP2C9 inh -143.6 and CYP2C19 inh 19.2.
Screening O=C(/C=C(\c1ccc(Cl)cc1)n1cncn1)c1ccc(Cl)cc1 returned Cav32 inh 0.675, CYP2C9 act 0.9, CYP2C19 act 0.1, CYP2C9 inh 7.8 and CYP2C19 inh 89.7*.
Screening CCCN(CCC)C(=O)c1ccc2c(c1)OCO2 returned Cav32 inh 0.386.
For C(=N\n1cnnc1)/c1ccc2c(c1)OCCO2 the results were Cav32 inh -0.0945, CYP2C9 act 1.1, CYP2C19 act 0.5, CYP2C9 inh -12.3 and CYP2C19 inh 47.9.
O=C1COc2ccc(C(=O)CSc3nnc(Cc4cccs4)n3-c3ccccc3)cc2N1 was read as Cav32 inh -5.36*, CYP2C9 act 0.2, CYP2C19 act 0.9, CYP2C9 inh 84.7* and CYP2C19 inh 14.9.
Screening COC(=O)c1[nH]c2c(c1C)C(=O)CCC2 returned Cav32 inh 0.00042, CYP2C9 act 0.8, CYP2C19 act 1.1, CYP2C9 inh 16.6 and CYP2C19 inh -6.1.
COc1ccc(C(=O)Cn2nnc(-c3ccccc3NC(=O)C3CCCCC3)n2)cc1 was read as Cav32 inh 0.15, CYP2C9 act 0.1, CYP2C19 act 0.8, CYP2C9 inh 85.4* and CYP2C19 inh 18.7.
For Cc1ccccc1NC(=O)CN1C(=O)S/C(=C\c2cccn2-c2cccc(C(=O)O)c2)C1=O the results were Cav32 inh 3.36, CYP2C9 act 0.2, CYP2C19 act 0.9, CYP2C9 inh 75.1* and CYP2C19 inh 6.4.
For O=C(CSc1nnc(-c2cccnc2)n1Cc1ccccc1)N1CCOCC1 the results were Cav32 inh -0.0801, CYP2C9 act 1.1, CYP2C19 act 1.2, CYP2C9 inh -10.4 and CYP2C19 inh -15.7.
Screening O=C1NC[C@H](c2ccccc2)N(CCc2cccc3ccccc23)C1=O returned Cav32 inh -0.143.
O=C(COC(=O)CNS(=O)(=O)c1ccccc1)Nc1ccc(Cl)cn1 was read as Cav32 inh -0.142, CYP2C9 act 1, CYP2C19 act 1, CYP2C9 inh -1.6 and CYP2C19 inh 4.4.
`O=C(/C=C/c1ccccc1)NC(NC(=S)Nc1cccc(Cl)c1)C(Cl)(Cl)Cl` (centres undefined) gave Cav32 inh -1.64, CYP2C9 act 0.2, CYP2C19 act 1, CYP2C9 inh 77.0* and CYP2C19 inh 0.8.
`CCOC(=O)Cc1c(C)nc2c(-c3cccc(Br)c3)c[nH]n2c1=O` gave Cav32 inh -5.84*, CYP2C9 act 0.3, CYP2C19 act 0.9, CYP2C9 inh 73.6* and CYP2C19 inh 14.9.
Screening CCOc1ccc(C2C(C#N)=C(N)N(c3sc4c(c3C#N)CCCC4)C3=C2C(=O)CCC3)cc1 (centres undefined) returned Cav32 inh 0.269, CYP2C9 act 1, CYP2C19 act 1, CYP2C9 inh -0.3 and CYP2C19 inh -1.7.
For CCCn1c(=O)c2ccccc2n2c(SCC(=O)c3ccc(CC)cc3)nnc12 the results were Cav32 inh 0.228, CYP2C9 act 0.8, CYP2C19 act 0.9, CYP2C9 inh 22.3 and CYP2C19 inh 6.1.
Screening CC(C)NC(=O)NC(=O)CSc1nnc(COc2ccccc2F)n1C(C)C1CC2CCC1C2 (centres undefined) returned Cav32 inh -2.7, CYP2C9 act 0.6, CYP2C19 act 0.8, CYP2C9 inh 41.5 and CYP2C19 inh 20.1.
Screening COc1ccc(C(C(=O)NC2CCCCC2)N(Cc2cccs2)C(=O)Cc2c[nH]c3ccccc23)cc1OC (centres undefined) returned Cav32 inh -3.36, CYP2C9 act 0.1, CYP2C19 act 1, CYP2C9 inh 85.3* and CYP2C19 inh -4.8.
CC1(c2nnc(-c3ccc(Cl)cc3)o2)CC(c2cccnc2)=NO1 (centres undefined) was read as Cav32 inh 0.394.
`O=C(NCc1cn2ccsc2n1)c1cccs1` gave Cav32 inh 0.581, CYP2C9 act 1, CYP2C19 act 1, CYP2C9 inh 0.7 and CYP2C19 inh -3.7.
Screening O=C(c1ccccc1)n1nnc2ccccc21 returned Cav32 inh 0.379, CYP2C9 act 1.3, CYP2C19 act 1.2, CYP2C9 inh -26.5 and CYP2C19 inh -17.7.
Cc1ccc(CN2C(=O)[C@H]3Cc4c([nH]c5ccccc45)C(C)(C)N3C2=O)cc1 was read as Cav32 inh -0.966.
For Cc1nc2ccc(S(=O)(=O)NC(C(=O)Nc3nc4ccc(Cl)cc4s3)C(C)C)cc2s1 (centres undefined) the results were Cav32 inh -3.05, CYP2C9 act 0.1, CYP2C19 act 0.2, CYP2C9 inh 91.9* and CYP2C19 inh 84.2*.
COc1ccc(NC(=S)NC(NC(=O)c2cccc(Cl)c2)C(Cl)(Cl)Cl)c([N+](=O)[O-])c1 (centres undefined) was read as Cav32 inh -4.85*.
